Results from PubChem BioAssay AID504773 (Broad Institute, 2011).
Results with a measured potency or affinity are listed apart. Calls of active or inactive are those of the source.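 Rule for the calls: active = polarization signal falls with dose and the fitted half-maximal concentration is at or below ten times the sample's top valid dose; inconclusive = flat curve at 30 to 70% inhibition, or poor fit; inactive = signal rises, flat within 30%, or potency beyond limit.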

target: Golgi-associated PDZ and coiled-coil motif-containing protein (Homo sapiens) (UniProt Q9HD26); experiment: CAL PDZ peptide-binding inhibitors, dose response, biochemical, fluorescence polarization, Cerulean-tagged CAL PDZ, cherry-picks (AID 504773); details: 1 h; series mostly up to 50 µM; activity change, negative = inhibition: at the top concentration;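 note: 0% = DMSO neutral wells and -100% = excess unlabeled competitor peptide wells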

Activity change, negative = inhibition, inactive:
CC(=O)Nc1sc2c(c1C(c1ccccn1)N1CCN(C)CC1)CCCC2 (stereo not drawn) 24.4%
O=C(NCc1ccccc1)c1cc2ccc(O)cc2oc1=O -30.7%
CC(=O)Nc1ccc(N/C=C/C(=O)c2ccccc2)cc1 14.7%
C/C(=N/N1CCN(c2ccccn2)CC1)c1ccc([N+](=O)[O-])cc1 2.05%
CCOC(=O)CCNC(=O)N1CCCC(CNS(=O)(=O)Cc2ccccc2)C1 (stereo not drawn) -0.597%
CCOc1c(Cl)cc(CNc2nnnn2C)cc1OC 0.869%
Cc1nn2c3ccccc3nc2c2ccccc12 -34.8%
CC(C)(C)OC(=O)N[C@@H](Cc1c[nH]c2ccccc12)c1nnc(SCC(N)=O)o1 13.3%
CC(C)c1ccc(CNC(=O)C(=O)NCCCn2ccnc2)cc1 -10.6%
CC(=O)N1CCN(c2ccc(NC(=O)c3cccc(Cl)c3Cl)cc2)CC1 11.3%
O=C(CSc1nc2c(sc3ccccc32)c(=O)n1Cc1ccccc1)NCC1CCCO1 (stereo not drawn) 13.4%
Cc1c(C)c2cc3c4c(oc3c(C)c2oc1=O)CCCC4 19.3%
O=C(/C=C/c1cccs1)Nc1scc(-c2ccccc2)c1C(=O)O -23.1%
CCN(CC)S(=O)(=O)c1ccc2nc(NC(=O)c3ccco3)sc2c1 -28.5%
CC1CCCN(C(=O)Cc2cccc3ccccc23)C1 (stereo not drawn) 9.32%
CC(C)OCCCNC(=O)C1CC(=O)N(CCc2ccc(F)cc2)C1 (stereo not drawn) -11.6%
CCOc1ccc(N(CC(=O)N2CCN(Cc3ccccc3)CC2)S(C)(=O)=O)cc1 -7.95%
Cc1sc2ncn(CC(=O)NCCCC(=O)N3CCN(Cc4ccc5c(c4)OCO5)CC3)c(=O)c2c1C -11.6%
